In all, about 68,000 compounds went through this assay and about 2,700 (4%) showed an effect of 50% or more. Only a selection was taken, and strong results are over-represented in it overall.

Among the data in ChEMBL document CHEMBL4513216, “Probing the Open Global Health Chemical Diversity Library for Multistage-Active Starting Points for Next-Generation Antimalarials” (ACS Infect Dis, 2020) are INHIBITION values, retold here.

The experiment deals with Plasmodium berghei. The experiment is described as follows: Screen against P. berghei liver stage (PbLuc), transformed with Luciferase, at 2uM. The format is functional, HepG2. Particulars: tested at 2 uM.
Turning to `O=C(C1CCCCO1)N1CCc2ncnc(NCc3ccon3)c2CC1` (centres undefined), the INHIBITION is listed as 59.58%.

With `CCn1ncc(CN2CCN(C(=O)Cn3cc(Br)c(C)n3)CC2)c1C`, the INHIBITION is given as -22.24%.

Regarding `COc1ccc(SC(C)C(=O)N2CCC(C(N)=O)CC2)cc1` (centres undefined), the INHIBITION turned out to be -12.36%.

For the molecule `CCc1nnsc1C(=O)N1CCCC1c1c(C)nn(C)c1OC` (centres undefined), the INHIBITION is -12.75%.

`Cc1cnn(CC2CCCN2c2ncnc3sccc23)c1` (centres undefined): the INHIBITION is 37.87%.

Take `CC(C)C(=O)N1Cc2ccccc2CC2(CCCCN2C)C1` (centres undefined): the INHIBITION is reported as 6.2%.

Regarding `CCOc1cccc2c1OCC(C(=O)NS(=O)(=O)c1ccc(Cl)cc1)=C2`, the INHIBITION is given as 30.91%.

Turning to `CCOc1ccc(NC(=O)N2CCOC(C(N)=O)C2)cc1Cl` (centres undefined), the INHIBITION is 51.4%.

With `CCn1cc(C(=O)NCC(OC)c2cccc(Cl)c2)cn1` (centres undefined), the INHIBITION is reported as 55.73%.

On to `Cn1c(CN2CCCC2)nnc1C1CCCN(C(=O)C2CCOCC2)C1` (centres undefined), for which the INHIBITION is recorded as -19.54%.

As for `Cc1ccc(CN2CCc3ncnc(-c4ccc(F)cc4)c3CC2)o1`, the INHIBITION is listed as -23.71%.

Regarding `CCS(=O)(=O)c1ncc(CN(C)Cc2ccccc2Cl)n1CCOC`, the INHIBITION is -5.13%.

As to `CCOc1cccc(CNC(=O)c2cnn(CC)c2C(F)(F)F)c1`, the INHIBITION is on record as 40.97%.

Turning to `CCc1nnc(CN2CCC(C3CCCCCN3C(C)=O)CC2)o1` (centres undefined), the INHIBITION is reported as -5.58%.

As to `CC(C)c1nnc2n1CCN(CC(=O)N1CCc3sccc3C1)C2`, the INHIBITION is reported as -38.92%.

As for `Cc1ccsc1CNC(=O)CSc1nnc[nH]1`, the INHIBITION worked out at 5.98%.

With `COCc1ccccc1NC(=O)c1ccoc1`, the INHIBITION is on record as -38.36%.

With `Fc1ccc2nc([C@H]3CCNC3)[nH]c2c1`, the INHIBITION was found to be -11.34%.

With `O=S(=O)(Cc1ccc(F)c(Cl)c1)NC(CO)c1ccco1` (centres undefined), the INHIBITION came to 26.62%.

For `O=C(c1cncc(NCC2COc3ccccc3C2)n1)N1CCCC1` (centres undefined), the INHIBITION is listed as 50.3%.

With `CCOCCCNC(=O)c1nc2c(s1)CCCN2c1ccc(C)nn1`, the INHIBITION is on record as -14.63%.

As for `CC(=O)N[C@@H]1CN(Cc2oc3ccccc3c2C)C[C@H]1c1ccc(C)o1`, the INHIBITION was 3.92%.

As to `COCCCN1CCc2cncnc2C1`, the INHIBITION worked out at -12.48%.

On to `CN(C(=O)CCc1ccncc1)C1CCCN(CCc2ccccc2)C1` (centres undefined), for which the INHIBITION is 42.17%.

`CCOC(=O)N1CCN(c2nc(N)c3ccccc3n2)CC1`: the INHIBITION stood at -12.08%.

For the molecule `Cn1nc(CNC(=O)NCc2ccc(Cl)cc2)c2c1CCOC2`, the INHIBITION is -18.29%.

For the molecule `CC[C@@H]1N(Cc2ccc(F)cc2)CCC[C@]12CCC(=O)N2CCOC`, the INHIBITION is reported as 1.78%.

Take `CCc1cnc(N2C[C@@H]3C[C@H](C(=O)NC)[C@H](C2)O3)nc1`: the INHIBITION is on record as 18.91%.

As for `Cc1cc(-c2cnc(C(C)C)nc2CN(C)C(=O)c2ccccn2)on1`, the INHIBITION was 56.57%.

Take `c1ccc(CN2CCc3ncnc(C4CC4)c3CC2)cc1`: the INHIBITION worked out at 14.13%.

With `COc1ccccc1C1CCN(c2ccc3cc[nH]c3n2)CC1`, the INHIBITION amounted to 76.27%.

Turning to `CSc1ccc(-c2nc(CN3CCC(NC(C)=O)CC3)c(C)o2)cc1`, the INHIBITION is -11.37%.

`CCOC(=O)NC(CNC(=O)c1cn(C)cn1)CC(C)C` (centres undefined): the INHIBITION is reported as 60.9%.

For the molecule `OC(CN1CCN(Cc2cccnc2)CC1)c1cccs1` (centres undefined), the INHIBITION was -11.22%.

`COCCc1noc(CN2CCCC(Cn3nc(C)nc3C)C2)n1` (centres undefined): the INHIBITION is 30.91%.

For `CNC(=O)C1(CCCc2cccnc2)CCCCN1` (centres undefined), the INHIBITION is recorded as 32.95%.

For the molecule `Clc1cccc(C2CCN(c3ncnc4c3CCNC4)C2)c1` (centres undefined), the INHIBITION is listed as 36.79%.

On to `N#Cc1ccc(CN2CCN(Cc3ccncc3Cl)CC2=O)cc1`, for which the INHIBITION stood at 26.27%.

Regarding `CC(C)(C)n1ncc2c1NC(=O)CC2c1cccc(O)c1` (centres undefined), the INHIBITION is 31.54%.

Turning to `c1cnn(CC2CN(c3ncnc4ccsc34)CCO2)c1` (centres undefined), the INHIBITION is given as 32.39%.

Turning to `Cc1cnc(C(=O)N2CCC3(CC2)CC(c2ccccc2)C(=O)N3)cn1` (centres undefined), the INHIBITION is given as -6.21%.

Take `CCN(CC(=O)NCc1nc(C2CC2)no1)Cc1ccc(Cl)cc1`: the INHIBITION was found to be -37.68%.

On to `COc1cc2[nH]c(=O)c(CN3CCC[C@@H]3C(N)=O)cc2c(OC)c1OC`, for which the INHIBITION is given as -30.15%.

For `CCc1[nH]c2c(CNC(=O)C3CCS(=O)(=O)CC3)cc(C)cc2c1C`, the INHIBITION came out at 13.65%.

As for `CN1CC(=O)N(c2cnn(C)c2)CC12CCN(Cc1ccccc1)C2` (centres undefined), the INHIBITION is listed as 15.96%.

Turning to `c1ccc(-c2ncc(CNC3CCc4ncnn4C3)cn2)cc1` (centres undefined), the INHIBITION is given as 15.31%.

Consider `CC(C)c1nccn1C(C)C(=O)NC1Cc2ccccc2C1` (centres undefined), for which the INHIBITION came out at 51.72%.

On to `NC(=O)c1nc2c(s1)CCN(Cc1ccccc1)CC2`, for which the INHIBITION was -14.74%.

As to `CC(=O)N1CCC2(CC1)CN(C(=O)c1cccc3[nH]ccc13)C2`, the INHIBITION is on record as 57.92%.

Consider `NCc1cnc(Nc2ccccc2)nc1`, for which the INHIBITION is given as 16.87%.

As to `COc1cc(C(=O)N2CCCS2(=O)=O)ccc1C`, the INHIBITION was 9.9%.

For the molecule `COc1nc2c(cc1C(=O)N1C[C@@H](N)C[C@H]1C(=O)NC(C)C)CCC2`, the INHIBITION came to 63.17%.

As for `O=C1NCC(C(=O)Nc2ncc(Cc3ccccc3)s2)N1` (centres undefined), the INHIBITION came out at 53.98%.

For `CC(C)C[C@H](NC(=O)Nc1ccc(F)c(Cl)c1)C(=O)O`, the INHIBITION was found to be -9.89%.

On to `Cc1ccc(C)c(CS(=O)(=O)CC(=O)NCCCOC(C)C)c1`, for which the INHIBITION was 22.1%.

In the case of `Cc1cc(NC(=O)NCC(O)c2ccc(F)c(F)c2)n(C)n1` (centres undefined), the INHIBITION is -12.19%.

Take `CCOC(=O)c1nc(COc2c(C)occc2=O)no1`: the INHIBITION amounted to 54.13%.

For `COc1ccccc1C1=NOC(CC2(C(=O)NCCO)CCOCC2)C1` (centres undefined), the INHIBITION amounted to -39.01%.

With `CCOc1cc(C(=O)NS(=O)(=O)c2cccc(C#N)c2)ccc1OC`, the INHIBITION turned out to be 64.16%.

For the molecule `CC(=O)N1CCCN(C(=O)c2cnc(OC(C)C)c(Cl)c2)CC1`, the INHIBITION is 31.51%.

Take `Cc1nc(-c2cccnc2)ncc1C(=O)N1CCCCC(N)C1` (centres undefined): the INHIBITION stood at 6.22%.

As to `COc1nn(C)c2c1CCCN(S(=O)(=O)c1cccc(F)c1)C2`, the INHIBITION was 52.47%.

`Cc1cccc(CN2CCC3(CC2)NC(=O)C[C@H]3c2cnn(C)c2)n1`: the INHIBITION is 14.65%.

As for `CCn1c(N)nc2cc(C(=O)N3CCCOCC3)cnc21`, the INHIBITION was 40.47%.

On to `c1cnn(CC2CN(CCCOc3ccc4c(c3)OCO4)CCO2)c1` (centres undefined), for which the INHIBITION is -14.46%.

Consider `CN(C)C(=O)c1cn[nH]c1C1(C)CCCN(Cc2ccccn2)C1` (centres undefined), for which the INHIBITION is on record as 70.33%.

`CN1CCCC1CCn1ccnc1-c1nc(-c2ccccc2)no1` (centres undefined): the INHIBITION is recorded as 17.37%.

Take `CC[C@@]1(O)CCN(C(=O)CN(C)Cc2ccc(F)cc2)C[C@H]1O`: the INHIBITION turned out to be 25.06%.

In the case of `Cc1cc(-c2cnc(N3CCC(C(N)=O)CC3)nc2C(C)C)on1`, the INHIBITION stood at -12.93%.
